According to publication PMC13494018:

B1: design_617_b3fadc1d-0db4-4da8-8433-818493aa2ab2_944_dldesign_0_cycle1_af2pred (protein)
chain: AEAAAIEQLNTAVEIIESAAKAGERFARAAAGLFITLARQYADVVPKETLTALAERATAAAAPVPAVAERLAAALQEVIEA
B2: design_617_b3fadc1d-0db4-4da8-8433-818493aa2ab2_2293_dldesign_0_cycle1_af2pred (protein)
chain: AEEALKLLKEAKKKAEEALKLAEKGGDPEEIKALVNEALSLATKGSAQAVKHPEIAPLGNAVLGYAVDVAERVEELLKERE
B3: design_617_b3fadc1d-0db4-4da8-8433-818493aa2ab2_836_dldesign_0_cycle1_af2pred (protein)
chain: VTPEEAKKRVEELVEEAIKLAEKADPAEAEKIRKTYETEGPLAAAAVIWAIGNRFAEKPETKEIGERLRELAIEAIRLLLAAAAA
B4: design_618_d4ffd631-0ea2-432e-ba0f-bd3d6297b2a0_140_dldesign_0_cycle1_af2pred (protein)
chain: NEDLTKAGEKVVETQRTASEAARTSGDPAVAAEMNAIANAAIKALQAGVATGDYKTALETTEKLLKEAKAKLKEVK
B5: design_617_b3fadc1d-0db4-4da8-8433-818493aa2ab2_820_dldesign_0_cycle1_af2pred (protein)
chain: AEGKALVEQAKALAAQGAAHPQHAAAVAGTLANIGKYLAKLGPEYAKAAADVLNAFAKAVPSVAAQAKAAAAELEKLAKEA
B6: design_618_d4ffd631-0ea2-432e-ba0f-bd3d6297b2a0_93_dldesign_0_cycle1_af2pred (protein)
chain: MEEVKALIARAAELLAAAAADPSTAGEKVTEAIRLLAEAAALDPSIAPLANEAMALATRGLVTGPEGLAAAEEATKAVLEAV
B7: design_617_b3fadc1d-0db4-4da8-8433-818493aa2ab2_1817_dldesign_0_cycle1_af2pred (protein)
chain: AEEERMRAAIREIAAAAAAEVEAWAKAHPAADQAEWFAALQAAGEKAAEAMAAIDPRYAPEARALAMALGAGAVQRVKA
B8: design_617_b3fadc1d-0db4-4da8-8433-818493aa2ab2_1042_dldesign_0_cycle1_af2pred (protein)
chain: MSAAEIIREALKLLKEAAKAAATDPAKAKELADKAIALGKENQGAALLLSNTARNLAATATPEEAAFLLEVAERARAVAEAL
B9: design_618_d4ffd631-0ea2-432e-ba0f-bd3d6297b2a0_110_dldesign_0_cycle1_af2pred (protein)
chain: AGAAAAEEIRALVDKAIADPATAPEYTARAAEIARAADPRLAGVGQAILAAAERLAAGSPEEAARHAAQMRELTDVVVATLLG
B10: design_618_d4ffd631-0ea2-432e-ba0f-bd3d6297b2a0_318_dldesign_0_cycle1_af2pred (protein)
chain: MEKKEELKKKAEEAIKKLKKLKEEGASPEEINKALAEAVELAKEAAEAGDSETANRLLSEAGRLSIEALKNHAA
B11: design_617_b3fadc1d-0db4-4da8-8433-818493aa2ab2_1728_dldesign_0_cycle1_af2pred (protein)
chain: GAALAARHGAAAARGALQGTVEEAAAQLANGLKIAAQLAPADGAAYRAAVLAVIAQASPERAAAILALAG
B12: design_617_b3fadc1d-0db4-4da8-8433-818493aa2ab2_1885_dldesign_0_cycle1_af2pred (protein)
chain: AEAAKKGEEAVKKAEEAKKKAEAAAAKLPASVADPVKAAADALVASAKAHAEAGNTESAEATAEVLAGMAEGTKARADALAA
B13: design_617_b3fadc1d-0db4-4da8-8433-818493aa2ab2_1083_dldesign_0_cycle1_af2pred (protein)
chain: GDPEASKEALEYAKKAEELVKKAEELKDNPELAKKLIEEAKKHIHLALAEAGKAYPEVAQKVLTTVEKVLEKIKEL
B14: design_618_d4ffd631-0ea2-432e-ba0f-bd3d6297b2a0_220_dldesign_0_cycle1_af2pred (protein)
chain: DKEEAVKLAEEGAEVALKLADKRVGAVTAAAFRGLARSIRAAEDPEDIAKIAEVAKGMKAWAEAQLKATA
B15: design_617_b3fadc1d-0db4-4da8-8433-818493aa2ab2_1373_dldesign_0_cycle1_af2pred (protein)
chain: DAALRFAEAQLRRIERLAAEIIALGGPAWAPEAEALVAEAREALELIKTDPGAGMALLIETIERAYALLAEVRAAAA
B16: design_617_b3fadc1d-0db4-4da8-8433-818493aa2ab2_1528_dldesign_0_cycle1_af2pred (protein)
chain: AQAVLQAASEAMVEAARVGSRASPEDRARLRALLAATSTAAIAAARGDGQAALDQAAALAAELTAAVEAVKARA
B17: design_617_b3fadc1d-0db4-4da8-8433-818493aa2ab2_943_dldesign_0_cycle1_af2pred (protein)
chain: AEAAQEAAVADMEKAAAIAKKYAELFPSTADALIKAAEDALAAVKANKETAAETAKAGLKALNATIAAAMRQALADSAA
B18: design_617_b3fadc1d-0db4-4da8-8433-818493aa2ab2_1993_dldesign_0_cycle1_af2pred (protein)
chain: PSVEEIGQALLDNLKKTLEEAVKASLEEAKGYAAQAAALYIGAHGASPEYGKQAEEIVKKAIKELEKKDPEKAKILKEAIEKAEALL
B19: design_617_b3fadc1d-0db4-4da8-8433-818493aa2ab2_2347_dldesign_0_cycle1_af2pred (protein)
chain: AAAEQAAREALQGRALEKMKEYVDKLVALAKETGSEAALEAAQQVASLFTQAIIAAQQDLAAGRAALAQGEALAKAAIAALE
B20: design_617_b3fadc1d-0db4-4da8-8433-818493aa2ab2_1940_dldesign_0_cycle1_af2pred (protein)
chain: MEEYRARAEELLEKAKKAAEGENGVGDVGELAVEMAKLAAEAEKASPEAGAYARAALVEISQLAIEAAKRKAA
B21: design_617_b3fadc1d-0db4-4da8-8433-818493aa2ab2_2387_dldesign_0_cycle1_af2pred (protein)
chain: AAAAEGELLGKLIELARRASKLDPETANLILSGLGLYGVDPEAGVKKLLEAAELAKKAGHEELAKEIKELAEKLAAVSAA
B22: design_617_b3fadc1d-0db4-4da8-8433-818493aa2ab2_1106_dldesign_0_cycle1_af2pred (protein)
chain: GARARMEASIAQARELAAAAVAQAAAVDPAAAAAAAAALDALLAAAEAALAAGDYDAAAAAINAAVTLAIKWMQAAAAA
B23: design_617_b3fadc1d-0db4-4da8-8433-818493aa2ab2_977_dldesign_0_cycle1_af2pred (protein)
chain: AQAVQEKAAKALATASEVAEKDQSLVPEATEAMNKASQGVALVVAGNTEEGQKLVEEALKTAEKLKKKLE
B24: design_618_d4ffd631-0ea2-432e-ba0f-bd3d6297b2a0_165_dldesign_0_cycle1_af2pred (protein)
chain: AAAAAKVAVAAAKSMIKQAKKFLEEGEKSGDLKLVESAKKLAEQAKNLAKFAIANPATKEEGEKLEKEAEEVKKKAEEAEKKIK
B25: design_618_d4ffd631-0ea2-432e-ba0f-bd3d6297b2a0_170_dldesign_0_cycle1_af2pred (protein)
chain: AAAAAAADAEAAALAKGFVEEAKKKIEALLKAGAPEEELLAEASRVAAKAIRTFAALGWNGSHAVAAVKAITEEAKKAIEKLRA
B26: design_617_b3fadc1d-0db4-4da8-8433-818493aa2ab2_1384_dldesign_0_cycle1_af2pred (protein)
chain: MEELMEKVKSLGQAAIVAATAAKSAAAAGNTDAARVLLAQARRWLEEAGEAAEKAGEEAKEVYEEVRKVVEAEIAAAEAAIAAA
B27: design_617_b3fadc1d-0db4-4da8-8433-818493aa2ab2_2043_dldesign_0_cycle1_af2pred (protein)
chain: DLVEKYREEALAEAEKLVKEGVSPEEAAEILMEKAREYFAQAAKASPEVAVKLIAKAEGYALAAKEIRERL
B28: design_617_b3fadc1d-0db4-4da8-8433-818493aa2ab2_1785_dldesign_0_cycle1_af2pred (protein)
chain: EAEEYYKKGKEYSAKGDELYKAGKYEEAIKYYQKAANYYSKASILLTKAGGDQEKIDEANANLAKALENLEKASRALREAREKEEK
B29: design_618_d4ffd631-0ea2-432e-ba0f-bd3d6297b2a0_400_dldesign_0_cycle1_af2pred (protein)
chain: SSSLIDRLTGIALKGLSIAQGVLDKVEAGEATPEEIEEGIKAAEESEKAAKELSKLLAAQPAASEYYKKLAERAKEYKEKLKKALA
B30: design_617_b3fadc1d-0db4-4da8-8433-818493aa2ab2_1608_dldesign_0_cycle1_af2pred (protein)
chain: SEAERIAKAAKEMIEQQKKAGVEGSPVSAEISAKNMEANAKAHSKAIIAADPKTGKKLAKEVKKYAEEAKKEVEEAAKKKLAA
B31: design_617_b3fadc1d-0db4-4da8-8433-818493aa2ab2_1686_dldesign_0_cycle1_af2pred (protein)
chain: MEEYLEEAKRFAESVIELSKLLLEGAPYNPALSAASLAALRKQAKARAEEAAKIDPEAAEALEKAAKTAEEAEKKAKALAA
B32: design_617_b3fadc1d-0db4-4da8-8433-818493aa2ab2_2366_dldesign_0_cycle1_af2pred (protein)
chain: GLEKALKELKKVAEATAAAATAADPAMKPTADLLKKAAERAAAGDAETALANLNTILVLADSIAAVDPAAAKKLKEAAEKAIKIAR
B33: design_617_b3fadc1d-0db4-4da8-8433-818493aa2ab2_1296_dldesign_0_cycle1_af2pred (protein)
chain: DGEKIQEVLDKAKELYKIAKEIEKKNPEYGKEILKLVQEALSLIAKGNAEEAMKKMEEAEKYAEEVKKKLKEEE
B34: design_617_b3fadc1d-0db4-4da8-8433-818493aa2ab2_1433_dldesign_0_cycle1_af2pred (protein)
chain: GVAEQAIRGLARNTVAAIEAGTLTEEGLEKALELIRGIGEAAGPAARAVAEEAIERVREAWERRKRAEAEAAAA
B35: design_617_b3fadc1d-0db4-4da8-8433-818493aa2ab2_2360_dldesign_0_cycle1_af2pred (protein)
chain: AAAQAQAQQIVDQTRAAVEEARAMAEDGATAAAAAERAAAVARQASAAIPQALAASPQIAGQLAQVALDATRVEAEARRNAA
B36: design_617_b3fadc1d-0db4-4da8-8433-818493aa2ab2_797_dldesign_0_cycle1_af2pred (protein)
chain: AEELAEEAKKYIEEARKKVTELYNEAGATELAEEANEKLESAREIVESGREHPELLPAAVAFARSVADAQLRKAESLV
B37: design_617_b3fadc1d-0db4-4da8-8433-818493aa2ab2_1003_dldesign_0_cycle1_af2pred (protein)
chain: KAAALHAIKVAETLLKKAKEFLEKGKEEGPEYYKMAYATAQSAILVAQGAVEVAKKVSKKLYKKAKKLLEEAKKLAEEAKKLAE
B38: design_617_b3fadc1d-0db4-4da8-8433-818493aa2ab2_1081_dldesign_0_cycle1_af2pred (protein)
chain: GEEAAKKAQELVEKIKKLAKEIAAGTAEQAAKLLEEALKYAKEAYKLAAKADPETAAKLSAAANEELAKANRAAIALQRA

Molecular target: CD276, Q5ZPR3
Sequence (Q5ZPR3 whole entry): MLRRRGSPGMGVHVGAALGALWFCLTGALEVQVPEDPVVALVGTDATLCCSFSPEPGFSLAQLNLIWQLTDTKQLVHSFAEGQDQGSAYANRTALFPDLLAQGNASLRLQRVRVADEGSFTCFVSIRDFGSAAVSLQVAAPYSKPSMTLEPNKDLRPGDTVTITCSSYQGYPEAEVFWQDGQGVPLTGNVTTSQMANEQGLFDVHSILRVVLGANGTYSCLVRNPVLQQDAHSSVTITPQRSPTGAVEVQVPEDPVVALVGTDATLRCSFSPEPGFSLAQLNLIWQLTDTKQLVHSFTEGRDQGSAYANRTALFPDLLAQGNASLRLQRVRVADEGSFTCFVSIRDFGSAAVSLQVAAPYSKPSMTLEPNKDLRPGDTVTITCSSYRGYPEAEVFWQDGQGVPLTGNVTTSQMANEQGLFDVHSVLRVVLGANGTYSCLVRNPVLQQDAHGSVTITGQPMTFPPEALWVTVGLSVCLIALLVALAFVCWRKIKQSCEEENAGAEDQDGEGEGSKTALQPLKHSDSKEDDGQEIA

Binding in a display sort, inactive:
B1 not found, B2 not found, B3 not found, B4 not found, B5 not found, B6 not found, B7 not found, B8 not found, B9 not found, B10 not found, B11 not found, B12 not found, B13 not found, B14 not found, B15 not found, B16 not found, B17 not found, B18 not found, B19 not found, B20 not found, B21 not found, B22 not found, B23 not found, B24 not found, B25 not found, B26 not found, B27 not found, B28 not found, B29 not found, B30 not found, B31 not found, B32 not found, B33 not found, B34 not found, B35 not found, B36 not found, B37 not found, B38 not found
